Measured values reported in PubChem BioAssay AID2391 (Southern Research Specialized Biocontainment Screening …, 2010).
Out of some 310,000 compounds screened, about 410 (0.13%) were called active. About 2% were inconclusive and are not listed. No rule for the calls is given here. The list is a sample of the results. Measured potencies and affinities stand elsewhere.

Assay: RSV antiviral activity via CPE protection, HEp-2 cells, primary 10 µM value included (AID 2391)
Settings: RSV-induced CPE inhibition, at 10 µM, hits give high values

CPE inhibition, inactive:
CCN(CC)c1ccc(NC(=O)C(C)C)cc1 0.56%
Cc1[nH]c(C)c(S(=O)(=O)N2CCN(c3ccccc3)CC2)c1C(=O)N1CCCCC1 0.61%
Cc1[nH]c(C)c(S(=O)(=O)N2CCN(c3cccc(C(F)(F)F)c3)CC2)c1C(=O)N1CCCC1 2.4%
Cc1[nH]c(C)c(S(=O)(=O)N2CCN(c3cccc(Cl)c3)CC2)c1C(=O)N1CCCC1 0.18%
COc1cccc(N2CCN(S(=O)(=O)c3c(C)[nH]c(C)c3C(=O)N3CCCCC3)CC2)c1 1.56%
Cc1nc(SCC(=O)NCc2ccco2)c2c(=O)n(C)c(=O)n(CC(C)C)c2n1 1.51%
O=c1c2c(n3cnnc3n1C1CCCCC1)-c1ccccc1CC21CCCCC1 3.08%
O=C(CCn1nnc2ccccc2c1=O)N[C@@H](Cc1ccccc1)C(=O)O 2%
COc1ccc(OC)c(CN2CCN(C(=O)c3ccco3)CC2)c1 0.83%
CNC(=O)CN1C(=O)NC(Cc2c[nH]c3ccccc23)C1=O (centres undefined) 2.1%
CC(C)(C)OC(=O)CN1C(=O)NC(Cc2c[nH]c3ccccc23)C1=O (centres undefined) -0.27%
CC1CN(C(=O)/C=C/c2ccc(SC(F)F)cc2)CC(C)O1 (centres undefined) 1.82%
Cc1occc1-c1nnc(SCC(N)=O)n1Cc1ccccc1 1%
COC(=O)c1cccnc1NC(=S)NC1CCCCC1 0.64%
CC(C)OC(=O)c1ccc(Cn2nnc3ccccc3c2=O)cc1 12.4%
Cc1ccc(O)c(NC(=S)NC(=O)CC(C)C)c1 0.23%
Cc1ccc(O)c(NC(=S)NC(=O)c2ccc(-c3ccc(Cl)cc3)o2)c1 -0.16%
CC(C)(C)c1ccc(C2C(C(=O)c3ccco3)=C(O)C(=O)N2CC2CCCO2)cc1 (centres undefined) 8.05%
O=C(CCCn1c(=O)c2sccc2n(CC(=O)NCc2ccco2)c1=O)NCc1ccco1 -0.82%
Cc1ccccc1Cn1c(=O)n(CCCC(=O)NCc2ccco2)c(=O)c2sccc21 3.02%
O=C(CCn1c(=O)c2ccccc2n(Cc2cc(=O)n3ccccc3n2)c1=O)NCc1ccco1 64%
Cc1cccc2nc(Cn3c(=O)n(CCC(=O)NCc4ccco4)c(=O)c4sccc43)cc(=O)n12 10.2%
O=C(C1=C[C@@H](c2coc3ccccc3c2=O)C[C@@H](OCc2ccc(CO)cc2)O1)N1CCN(Cc2ccc3c(c2)OCO3)CC1 4.77%
COC(=O)c1cc(S(=O)(=O)NCCc2cccc(C)c2)cn1C 0.96%
COc1ccccc1CNC(=O)Cc1csc(NC(=O)Nc2ccccc2OC)n1 7.68%
CC(C)(C)c1csc(NC(=O)Nc2ccccc2)n1 17.7%
O=C(CCCCCNC(=O)N1CCn2c1nc1ccccc12)N[C@@H](Cc1ccccc1)C(=O)O 0.73%
Cc1ccc2c(Cl)cc(Cl)c(OCC(=O)Nc3ccc(C)c(S(=O)(=O)N(C)C)c3)c2n1 1.79%
CNC(=O)/C(C#N)=C/c1c(N2CCN(c3ccccc3)CC2)nc2c(C)cccn2c1=O 14.9%
Cc1cccn2c(=O)c(/C=C(\C#N)C(=O)NCc3ccco3)c(N3CCC(C(N)=O)CC3)nc12 2.25%
CCN1CCN(c2nc3c(C)cccn3c(=O)c2/C=C(\C#N)C(=O)NC)CC1 2.17%
Cc1cccn2c(=O)c(/C=C(\C#N)C(=O)NCc3ccco3)c(N3CCOCC3)nc12 1.08%
COC(=O)[C@H](CCSC)NC(=O)NCCc1ccccc1F 0.16%
CC1CCN(Cc2c(C(=O)N/N=C/c3ccc(OC(C)C)cc3)nnn2-c2nonc2N)CC1 3%
COc1ccc(C2C3=C(CC(C)(C)CC3=O)N(C)C3=C2C(=O)CC(C)(C)C3)cc1OC 4.11%
COC(=O)C1=C(N)Oc2cc(C)n(CCCn3ccnc3)c(=O)c2C1c1cccc(Cl)c1 (centres undefined) 1.81%
CCOc1ccc(-c2cc(C(=O)N/N=C(\C)c3cccnc3)c3ccccc3n2)c(OCC)c1 0.9%
CCOc1ccc(-c2cc(C(=O)O)c3ccccc3n2)cc1 8.94%
COc1ccc(-c2cc(C(=O)N3CCCCC3)c3ccccc3n2)cc1 0.19%
COc1ccc(-c2cc(C(=O)N3CCN(c4ncccn4)CC3)c3ccccc3n2)c(OC)c1 0.07%
O=C(N/N=C/c1ccc2c(c1)OCO2)c1cc(-c2ccccc2Cl)nc2ccccc12 4.7%
O=C(N/N=C/c1ccc2c(c1)OCO2)c1cc(-c2ccccc2)nc2ccccc12 1.93%
COc1ccc(CN(C)CC(=O)Nc2ccccc2C(F)(F)F)c(OC)c1 0.3%
CCOC(=O)C1CCCN(C(=O)c2cccc(S(=O)(=O)N(C)c3ccc(C)cc3)c2)C1 (centres undefined) 0.68%
Cc1cccc(/C=N/NC(=O)c2cccc(NC(=O)c3ccccc3)c2)n1 1.75%
CC1(C)CC(=O)C=C(NNC(=O)c2ccc(N)cc2)C1 1.88%
O=C(CN(C(=O)c1csnn1)c1cccc2c1CCCC2)NCc1ccc(F)cc1 1.67%
CCOC(=O)c1c(CN2CCOCC2)oc2ccc(OC(C)=O)cc12 2.6%
COc1ccc(OCc2cc(C(=O)N3CCCC(CO)C3)no2)c2ccccc12 (centres undefined) 3.56%
CC1CC(C)(C)NC(=S)N1CC(=O)N1CCN(Cc2ccccc2)CC1 (centres undefined) -0.71%
Clc1ccc(OCc2nnc(-c3ccccc3Br)o2)cc1 11.5%
COc1ccc(-c2nc(CN3CCC(C(=O)N4CCc5ccccc54)CC3)c(C)o2)cc1OC 0.12%
COc1ccc(-c2nn(-c3ccccc3)cc2C2CC(c3cccs3)=NN2C(=O)CCCC(=O)O)cc1 (centres undefined) 6.41%
O=C(O)CCC(=O)N1N=C(c2cccs2)CC1c1cn(-c2ccccc2)nc1-c1ccccc1 (centres undefined) 1.96%
